The values below come from article PMC7862700, “An all-to-all approach to the identification of sequence-specific readers for epigenetic DNA modifications on cytosine”.

Holding throughout (experiment): DAPPL (digital affinity profiling via proximity ligation, sequencing); 10 mM Tris-HCl pH 7.5, 50 mM NaCl, 1 mM DTT, 4% glycerol, room temperature, 30 min; GST-TFs on glutathione beads, 16-mer random dsDNA library, 0.1% formaldehyde crosslink after washing; high values mean tight binding
Holding throughout (details): protein: recombinant; tags: N-terminal GST; dsDNA, one strand shown

One test deals with T1, FLI1 (Homo sapiens, UniProt Q01543 1-452).
T1 sequence: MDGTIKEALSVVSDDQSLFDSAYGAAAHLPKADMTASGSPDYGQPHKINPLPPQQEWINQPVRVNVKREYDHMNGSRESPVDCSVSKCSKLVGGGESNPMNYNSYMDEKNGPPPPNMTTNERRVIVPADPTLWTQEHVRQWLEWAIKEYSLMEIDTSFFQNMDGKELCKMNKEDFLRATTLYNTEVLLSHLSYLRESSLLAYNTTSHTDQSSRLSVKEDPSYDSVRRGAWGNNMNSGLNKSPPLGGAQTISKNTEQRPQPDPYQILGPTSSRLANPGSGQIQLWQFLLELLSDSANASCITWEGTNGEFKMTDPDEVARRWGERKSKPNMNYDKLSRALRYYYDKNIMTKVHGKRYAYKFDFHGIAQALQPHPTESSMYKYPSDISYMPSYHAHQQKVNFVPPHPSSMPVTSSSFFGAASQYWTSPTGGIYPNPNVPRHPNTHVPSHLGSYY
An outline of the steps: (§1)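 Pools of DNA-barcoded human transcription factors, expressed in yeast as GST fusions on glutathione beads and combined with a tag-only sample, were incubated with 200 nmole of a 16-mer random double-stranded DNA library. Incubation took 30 min at room temperature in Tris/NaCl/DTT/glycerol buffer and was followed by washing, 0.1% formaldehyde crosslinking, proximity ligation (BsaI/T4 ligase, 1 h, 37 °C), PCR amplification and sequencing on an Illumina NextSeq500. Binding signal is the ratio of a hexamer's read frequency for a factor to its frequency for the tag-only sample.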

The target in another test is T2, ELK1 (Homo sapiens, UniProt P19419 1-428).
T2 sequence: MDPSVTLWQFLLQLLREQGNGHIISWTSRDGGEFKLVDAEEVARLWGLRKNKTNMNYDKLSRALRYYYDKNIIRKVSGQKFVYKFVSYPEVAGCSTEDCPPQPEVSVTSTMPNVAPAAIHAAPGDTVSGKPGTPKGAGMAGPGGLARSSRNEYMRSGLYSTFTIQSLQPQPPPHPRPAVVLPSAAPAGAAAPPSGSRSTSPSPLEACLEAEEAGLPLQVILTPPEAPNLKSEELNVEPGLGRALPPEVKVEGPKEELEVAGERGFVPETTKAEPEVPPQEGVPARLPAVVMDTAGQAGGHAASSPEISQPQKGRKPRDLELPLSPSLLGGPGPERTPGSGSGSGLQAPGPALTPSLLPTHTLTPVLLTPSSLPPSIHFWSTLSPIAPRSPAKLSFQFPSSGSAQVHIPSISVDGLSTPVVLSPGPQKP
An outline of the steps: as §1

The target in a further test is T3, GABPA (Homo sapiens, UniProt Q06546 1-454).
T3 sequence: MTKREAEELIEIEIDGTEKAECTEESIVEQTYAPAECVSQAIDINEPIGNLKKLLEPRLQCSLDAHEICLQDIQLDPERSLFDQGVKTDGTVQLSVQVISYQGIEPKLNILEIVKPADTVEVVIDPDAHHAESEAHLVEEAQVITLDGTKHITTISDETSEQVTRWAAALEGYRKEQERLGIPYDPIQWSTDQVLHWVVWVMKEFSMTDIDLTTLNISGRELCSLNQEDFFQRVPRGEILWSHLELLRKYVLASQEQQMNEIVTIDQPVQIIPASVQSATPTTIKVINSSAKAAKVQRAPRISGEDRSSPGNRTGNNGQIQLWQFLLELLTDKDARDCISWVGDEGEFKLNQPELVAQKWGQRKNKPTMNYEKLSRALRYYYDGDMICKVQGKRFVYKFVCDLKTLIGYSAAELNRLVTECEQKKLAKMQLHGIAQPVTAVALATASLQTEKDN
An outline of the steps: as §1

The target of the next test is T4, ERG (Homo sapiens, UniProt P11308 1-479).
T4 sequence: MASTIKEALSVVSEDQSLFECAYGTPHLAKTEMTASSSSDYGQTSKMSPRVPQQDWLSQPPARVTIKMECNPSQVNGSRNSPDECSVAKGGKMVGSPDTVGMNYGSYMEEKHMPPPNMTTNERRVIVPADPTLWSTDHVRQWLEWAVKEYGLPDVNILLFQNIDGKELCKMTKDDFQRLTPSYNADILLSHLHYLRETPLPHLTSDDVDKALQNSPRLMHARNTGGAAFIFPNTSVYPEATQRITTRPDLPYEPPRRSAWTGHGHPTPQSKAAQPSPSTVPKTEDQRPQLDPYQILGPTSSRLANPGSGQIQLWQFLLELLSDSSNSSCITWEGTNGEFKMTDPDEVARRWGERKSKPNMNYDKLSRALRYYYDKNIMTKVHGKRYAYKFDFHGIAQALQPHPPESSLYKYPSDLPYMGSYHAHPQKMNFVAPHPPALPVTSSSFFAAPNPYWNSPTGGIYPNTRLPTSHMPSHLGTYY
An outline of the steps:
as §1

A further test addresses ELF1 (Homo sapiens, UniProt P32519 1-619). An outline of the steps:
as §1

The target of a further test is T5, EHF (Homo sapiens, UniProt Q9NZC4 1-300).
T5 sequence: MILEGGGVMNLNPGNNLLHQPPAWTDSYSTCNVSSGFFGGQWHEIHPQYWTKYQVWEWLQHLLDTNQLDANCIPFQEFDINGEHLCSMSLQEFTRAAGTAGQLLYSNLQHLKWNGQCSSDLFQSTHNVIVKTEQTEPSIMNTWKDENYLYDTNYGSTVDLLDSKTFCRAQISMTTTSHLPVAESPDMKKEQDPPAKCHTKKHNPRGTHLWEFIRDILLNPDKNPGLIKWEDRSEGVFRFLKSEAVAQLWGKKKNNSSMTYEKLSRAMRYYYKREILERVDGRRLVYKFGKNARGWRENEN
An outline of the steps:
as §1

Another test concerns the target SPI1 (Homo sapiens, UniProt P17947 1-270). An outline of the steps:
as §1

The target in the next test is SPIB (Homo sapiens, UniProt Q01892 1-262). An outline of the steps:
as §1

A further test concerns the target T6, ELK3 (Homo sapiens, UniProt P41970 1-407).
T6 sequence: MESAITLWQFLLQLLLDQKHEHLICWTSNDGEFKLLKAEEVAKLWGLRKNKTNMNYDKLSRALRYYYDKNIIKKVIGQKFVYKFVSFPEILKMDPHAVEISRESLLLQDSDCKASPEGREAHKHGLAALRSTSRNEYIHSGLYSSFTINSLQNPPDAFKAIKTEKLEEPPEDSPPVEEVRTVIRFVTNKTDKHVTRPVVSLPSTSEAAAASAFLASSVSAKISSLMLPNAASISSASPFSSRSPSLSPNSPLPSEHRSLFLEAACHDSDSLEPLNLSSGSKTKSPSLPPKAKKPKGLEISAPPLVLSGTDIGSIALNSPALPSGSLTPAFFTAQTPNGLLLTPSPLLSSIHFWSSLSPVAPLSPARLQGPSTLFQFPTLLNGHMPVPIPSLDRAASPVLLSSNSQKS
An outline of the steps:
as §1

ELF1, sequence (P32519 whole entry): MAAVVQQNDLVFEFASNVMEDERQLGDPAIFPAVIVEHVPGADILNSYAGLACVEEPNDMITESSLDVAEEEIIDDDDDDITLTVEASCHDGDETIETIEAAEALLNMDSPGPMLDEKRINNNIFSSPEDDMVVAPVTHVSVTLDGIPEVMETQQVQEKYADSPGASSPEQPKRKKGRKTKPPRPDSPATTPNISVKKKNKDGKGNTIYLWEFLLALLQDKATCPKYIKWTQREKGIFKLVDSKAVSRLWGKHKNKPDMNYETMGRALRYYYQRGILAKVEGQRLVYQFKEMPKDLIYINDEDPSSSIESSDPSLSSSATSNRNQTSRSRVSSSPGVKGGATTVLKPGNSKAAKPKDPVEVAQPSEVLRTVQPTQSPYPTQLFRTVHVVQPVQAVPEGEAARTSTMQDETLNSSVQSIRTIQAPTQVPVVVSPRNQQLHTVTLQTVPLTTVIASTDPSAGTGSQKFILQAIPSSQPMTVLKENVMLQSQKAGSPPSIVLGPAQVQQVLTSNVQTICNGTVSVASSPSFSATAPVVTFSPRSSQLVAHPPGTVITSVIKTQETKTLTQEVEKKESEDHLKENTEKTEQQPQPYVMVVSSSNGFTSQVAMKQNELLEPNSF
SPIB, sequence (Q01892 whole entry): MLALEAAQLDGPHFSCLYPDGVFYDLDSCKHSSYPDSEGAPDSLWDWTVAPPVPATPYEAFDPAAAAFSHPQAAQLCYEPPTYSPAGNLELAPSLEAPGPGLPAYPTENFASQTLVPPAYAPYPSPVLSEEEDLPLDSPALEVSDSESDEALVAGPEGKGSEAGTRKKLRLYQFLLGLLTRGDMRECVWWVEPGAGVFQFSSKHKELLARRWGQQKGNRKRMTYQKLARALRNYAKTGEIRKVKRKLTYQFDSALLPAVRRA

Take GCACAA: the binding signal with FLI1 was 1.1 fold enrichment (6-mer frequency, TF over GST control); with ELK1, 1.13 fold enrichment (6-mer frequency, TF over GST control); with GABPA, 1.09 fold enrichment (6-mer frequency, TF over GST control); with ERG, 1.1 fold enrichment (6-mer frequency, TF over GST control); in the test with ELF1, 1.09 fold enrichment (6-mer frequency, TF over GST control); in the test with EHF it was 1.1 fold enrichment (6-mer frequency, TF over GST control). The binding signal with SPI1 was 1.05 fold enrichment (6-mer frequency, TF over GST control); in the test with SPIB, 1.09 fold enrichment (6-mer frequency, TF over GST control); with ELK3, 1.12 fold enrichment (6-mer frequency, TF over GST control).

Consider ATTTGT, for which the binding signal is 1.36 fold enrichment (6-mer frequency, TF over GST control) with FLI1; 1.36 fold enrichment (6-mer frequency, TF over GST control) with ELK1; 1.34 fold enrichment (6-mer frequency, TF over GST control) with GABPA; 1.28 fold enrichment (6-mer frequency, TF over GST control) in the test with ERG; 1.31 fold enrichment (6-mer frequency, TF over GST control) in the test with ELF1; 1.3 fold enrichment (6-mer frequency, TF over GST control) with EHF. Also, the binding signal with SPI1 is 1.26 fold enrichment (6-mer frequency, TF over GST control); with SPIB, 1.27 fold enrichment (6-mer frequency, TF over GST control); with ELK3, 1.24 fold enrichment (6-mer frequency, TF over GST control).

Regarding ATTACT, the binding signal in the test with FLI1 was 1.3 fold enrichment (6-mer frequency, TF over GST control); in the test with ELK1 it was 1.12 fold enrichment (6-mer frequency, TF over GST control); with GABPA, 1.29 fold enrichment (6-mer frequency, TF over GST control); with ERG it was 1.22 fold enrichment (6-mer frequency, TF over GST control); in the test with ELF1 it was 1.28 fold enrichment (6-mer frequency, TF over GST control); with EHF, 1.27 fold enrichment (6-mer frequency, TF over GST control). Also, the binding signal with SPI1 is 1.28 fold enrichment (6-mer frequency, TF over GST control); with SPIB, 1.33 fold enrichment (6-mer frequency, TF over GST control); with ELK3 it was 1.24 fold enrichment (6-mer frequency, TF over GST control).

For TGTCTA, the binding signal in the test with FLI1 was 1.2 fold enrichment (6-mer frequency, TF over GST control); with ELK1, 1.15 fold enrichment (6-mer frequency, TF over GST control); with GABPA, 1.12 fold enrichment (6-mer frequency, TF over GST control); in the test with ERG it was 1.17 fold enrichment (6-mer frequency, TF over GST control); in the test with ELF1 it was 1.15 fold enrichment (6-mer frequency, TF over GST control); with EHF, 1.12 fold enrichment (6-mer frequency, TF over GST control). For the same sequence, the binding signal is 1.09 fold enrichment (6-mer frequency, TF over GST control) with SPI1; 1.02 fold enrichment (6-mer frequency, TF over GST control) in the test with SPIB; 1.36 fold enrichment (6-mer frequency, TF over GST control) with ELK3.

For AATAGG, the binding signal is 1.15 fold enrichment (6-mer frequency, TF over GST control) with FLI1; 1.11 fold enrichment (6-mer frequency, TF over GST control) with ELK1; 1.15 fold enrichment (6-mer frequency, TF over GST control) with GABPA; 1.2 fold enrichment (6-mer frequency, TF over GST control) with ERG; 1.08 fold enrichment (6-mer frequency, TF over GST control) with ELF1; 1.27 fold enrichment (6-mer frequency, TF over GST control) with EHF. In addition, the binding signal in the test with SPI1 is 1.37 fold enrichment (6-mer frequency, TF over GST control); with SPIB, 1.22 fold enrichment (6-mer frequency, TF over GST control); with ELK3 it was 1.14 fold enrichment (6-mer frequency, TF over GST control).

As for AATTGG, the binding signal with FLI1 was 1.38 fold enrichment (6-mer frequency, TF over GST control); with ELK1, 1.36 fold enrichment (6-mer frequency, TF over GST control); with GABPA, 1.31 fold enrichment (6-mer frequency, TF over GST control); with ERG, 1.34 fold enrichment (6-mer frequency, TF over GST control); in the test with ELF1, 1.33 fold enrichment (6-mer frequency, TF over GST control); with EHF it was 1.42 fold enrichment (6-mer frequency, TF over GST control). The binding signal is 1.4 fold enrichment (6-mer frequency, TF over GST control) with SPI1; 1.42 fold enrichment (6-mer frequency, TF over GST control) with SPIB; 1.48 fold enrichment (6-mer frequency, TF over GST control) in the test with ELK3.

Turning to CTATAA, the binding signal with FLI1 was 1.26 fold enrichment (6-mer frequency, TF over GST control); with ELK1, 1.22 fold enrichment (6-mer frequency, TF over GST control); with GABPA, 1.18 fold enrichment (6-mer frequency, TF over GST control); in the test with ERG it was 1.2 fold enrichment (6-mer frequency, TF over GST control); with ELF1, 1.27 fold enrichment (6-mer frequency, TF over GST control); in the test with EHF it was 1.12 fold enrichment (6-mer frequency, TF over GST control). In addition, the binding signal in the test with SPI1 was 1.25 fold enrichment (6-mer frequency, TF over GST control); in the test with SPIB it was 1.35 fold enrichment (6-mer frequency, TF over GST control); with ELK3, 1.25 fold enrichment (6-mer frequency, TF over GST control).

As for AGAAGC, the binding signal with FLI1 is 1.11 fold enrichment (6-mer frequency, TF over GST control); with ELK1 it was 1.15 fold enrichment (6-mer frequency, TF over GST control); in the test with GABPA it was 1.12 fold enrichment (6-mer frequency, TF over GST control); with ERG, 1.16 fold enrichment (6-mer frequency, TF over GST control); with ELF1 it was 1.08 fold enrichment (6-mer frequency, TF over GST control); with EHF it was 1.21 fold enrichment (6-mer frequency, TF over GST control). The binding signal with SPI1 was 1.22 fold enrichment (6-mer frequency, TF over GST control); in the test with SPIB, 1.15 fold enrichment (6-mer frequency, TF over GST control); with ELK3, 1.1 fold enrichment (6-mer frequency, TF over GST control).
